Hits are enriched below; roughly 21% of the tested compounds scored in any of these assays.
Pf growth 96h – Primary qHTS for delayed death inhibitors of the malarial parasite plastid, 96 hour incubation | P. falciparum luciferase reporter growth, 96 h | Potency, µM (series often up to 28.7 µM), most hits filed as inhibitors | actives 6.9% (n = 320,000) | AID 504834, 2011
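Two-generation exposure (96 h) targets delayed-death phenotype. Reporter parasites carrying integrated firefly luciferase, in red cells at 2% hematocrit and 0.05% parasitemia final, kept at 37 C, 5% CO2; luminescence loss indicates inhibition.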
HCV inh – qHTS Assay for Inhibitors of Hepatitis C Virus (HCV) | Huh7.5.1 HCVcc-Cre infection, luciferase reporter, 44 h | actives 3.4% (n = 340,000) | Potency, µM (series often up to 41.8 µM), usual class: inhibitors | AID 651820, 2012
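Luciferase read-out (15 sec integration) after a 15 min room-temperature substrate step quantifies HCVcc-Cre infection. Cells, 1,000 per well, had compound added 4 h post-plating, then virus at ~0.5 moi, and were cultured 44 h.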
Cycloheximide cs – Cycloheximide Counterscreen for Small Molecule Inhibitors of Shiga Toxin | max response, % | actives 12% (n = 300,000) | cell reporter, cycloheximide protein synthesis inhibition counterscreen; in the data active = max response mostly above about 13%, no sharp cut-off; inactive = mostly below about 14%; also: read at 38.3 µM for the half of the compounds with a filed dose
AMA1-RON2 inh – qHTS for Inhibitors of AMA1-RON; Towards Development of Antimalarial Drug Lead: Primary Screen | AlphaScreen AMA1-biotinylated RON2 peptide binding | Potency, µM (highest dose often 58.2 µM), usual class: inhibitors | actives 0.2% (n = 360,000) | Plasmodium falciparum AMA1 (3D7) - RON2 peptide interaction; also: nearly all actives have a fitted effect of over 45% in size
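AMA1 (3D7) with his tag at 25 nM final met compounds first, then biotinylated RON2 peptide at 25 nM; detection used donor plus acceptor beads, 10 µg/mL apiece, read by AlphaScreen after 30 min at room temperature.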
Pf growth 48h – Primary qHTS for delayed death inhibitors of the malarial parasite plastid, 48 hour incubation; actives 5.9% (n = 310,000); P. falciparum luciferase growth in erythrocytes, 48 h; Potency, µM (titrated, usually from 28.7 µM), most hits filed as inhibitors; AID 504832, 2011
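Here the parasites carry a stable luciferase gene and grow inside erythrocytes in Albumax-based RPMI medium with compound for one erythrocytic cycle. Activity is scored as loss of luminescent signal.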
Shiga inhibitor – A qHTS for Small Molecule Inhibitors of Shiga Toxin; AID 2315, 2010; Vero cells, Shiga toxin protein synthesis inhibition reporter; actives 9.2% (n = 290,000); inhibition, % at 38.7 µM; in the data active = inhibition mostly above about 28%, no sharp cut-off; inactive = mostly below about 43%
Large screens that a line does not name were inactive; ! = a repeat was not active. Unless noted, calls follow the shape of the dose curve; as a rule, active = well fitted curve in the direction sought with a large enough effect; inconclusive = small, poorly fitted or top-dose-only effect, or another doubt; inactive = no such curve, though single readings can be large; an effect the other way counts as inactive or inconclusive.

O=C(COC(=O)CSc1ccc(Cl)cc1)Nc1ccccc1	HCV inh 14µM (no result: Cycloheximide cs, Shiga inhibitor)
CCOC(=O)C1(CC2CCCCO2)CCN(S(=O)(=O)c2c(C)nn(C)c2C)CC1 (configuration not stated)	Pf growth 96h inconclusive
Cc1ccc2nc3c(cc2c1)c(NC(=O)C(C)(C)C)nn3CC(C)C	Pf growth 96h 1µM, HCV inh inconclusive, Pf growth 48h 13µM
CCC(C(=O)NCc1ccccc1OC)c1ccccc1 (configuration not stated)	Pf growth 96h inconclusive
CCc1ccc(C(=O)N/N=C/c2cccc3ccccc23)nc1	Cycloheximide cs 18.7
CCOC(=O)c1ccc(-c2ccc(/C=N/NC(=O)Cc3nnc(N)s3)o2)cc1	Cycloheximide cs 42, Shiga inhibitor 52
Cc1cccc(C)c1NC(=O)Nc1cccs1	none (no result: Pf growth 48h)
CCOC(=O)C1=C(c2ccccc2)NC(SCC)=C(C#N)C1c1cccnc1 (configuration not stated)	Pf growth 96h 8.3µM, Pf growth 48h inconclusive
COc1ccc(NC(=O)C(CCS(C)(=O)=O)NC(C)=O)cc1 (configuration not stated)	none
COc1ccc2c3c(c(=O)oc2c1)C1O[C@](c2ccsc2)(Cc2cc(C#N)ccc21)O3	Pf growth 48h inconclusive (no result: HCV inh, AMA1-RON2 inh)
CN(C)S(=O)(=O)c1ccc(C(=O)Nc2ccc3ncccc3c2)cc1	Pf growth 96h inconclusive, Cycloheximide cs 32, Shiga inhibitor 41
CN(C(=O)c1nn(C)c2c1CS(=O)(=O)c1ccccc1-2)c1cccc(Cl)c1	none
CCN1CCN(Cc2ccc(NC(=O)c3cc(NC(=O)c4cnn(-c5ccccc5)c4N)cc(OC)c3)cc2C(F)(F)F)CC1	Pf growth 96h 0.83µM, Pf growth 48h 1.9µM
O=C(NC1CCCCCC1)C(=S)NCCc1ccccc1	Pf growth 96h 10µM
Nc1ccc(C(=O)Nc2nc3ccccc3s2)cc1	Cycloheximide cs 40.8, Shiga inhibitor 41.7
CCOC(=O)COc1ccc2c(C)c(CCN(CC)CC)c(=O)oc2c1Cl	Pf growth 96h inconclusive (no result: HCV inh, AMA1-RON2 inh)
CCSc1nnc(NC(=O)c2cccc(S(=O)(=O)N(C)c3ccc(C)cc3)c2)s1	Pf growth 48h inconclusive
Cc1ccc(S(=O)(=O)CCC(=O)Oc2ccc(-c3nnco3)cc2)cc1	none (no result: Cycloheximide cs, Shiga inhibitor)
CCCCCOC(=O)Nc1nc(=O)n(C2O[C@H](C)[C@@H](O)[C@@H]2O)cc1F (some centres not stated)	Pf growth 96h inconclusive (no result: HCV inh, Cycloheximide cs, AMA1-RON2 inh, Shiga inhibitor)
CC(=O)c1ccccc1NC(=O)c1cc(S(=O)(=O)N2CCOCC2)ccc1N1CCCC1	Pf growth 96h inconclusive, Pf growth 48h inconclusive (no result: Cycloheximide cs, Shiga inhibitor)
Nc1nc2ccc(Cl)cc2cc1C(=O)NCCc1c[nH]c2ccccc12	none (no result: Pf growth 96h, HCV inh, Cycloheximide cs, Pf growth 48h, Shiga inhibitor)
CC(C)(C)C(=O)N1CCN(C(=O)c2ccco2)CC1	Pf growth 96h inconclusive
COc1ccc(C(C)NC(=O)C2CCN(CCOc3ccc(Cl)cc3Cl)CC2)cc1OC (configuration not stated)	none (no result: Pf growth 96h, HCV inh, Cycloheximide cs, Pf growth 48h, Shiga inhibitor)
O=C(Nc1ccc(OCc2ccccc2)cc1)Nc1ccccc1C(=O)NCCCN1CCOCC1	Cycloheximide cs 35, Pf growth 48h inconclusive, Shiga inhibitor 48
CCOCC(=O)Nc1cc(Cl)c(OC)cc1OC	none (no result: HCV inh, AMA1-RON2 inh)
Cc1nnc(SCC(=O)Nc2nnc(SCc3cccc(Br)c3)s2)s1	Pf growth 96h 7.4µM
COc1ccc(C(=O)C2CCCN(C(=O)c3cc(C4CC4)[nH]n3)C2)c(C)c1 (configuration not stated)	Pf growth 96h 15µM
COc1ccc(NC(=O)C/C(C)=N/NC(=O)c2cnccn2)c(OC)c1	Cycloheximide cs 36.9
CN(c1cccc(NC(=O)CCSc2ccccc2)c1)S(C)(=O)=O	Cycloheximide cs 38, Shiga inhibitor 35
COCCn1c(-c2ccc(OC)cc2)cnc1SCC(=O)Nc1cccc2ccccc12	Pf growth 96h 1.65µM, AMA1-RON2 inh inconclusive, Pf growth 48h inconclusive
CN(C(=O)COC(=O)c1nc(Cl)ccc1Cl)c1ccccc1	Pf growth 96h inconclusive (no result: HCV inh)
